Screening data: PubChem BioAssay, National Center for Advancing Translational Sciences (NCATS)
Only a selection was taken, and hits are over-represented in it overall.
Pf Dd2 inh – Plasmodium falciparum Dd2 growth inhibition; 4.3% of 120,000 active; Potency, µM (series often up to 28.9 µM), usual class: inhibitors; P. falciparum Dd2 growth, SYBR Green, 72 h; AID 1347417; active means well fitted inhibition curve with a large enough effect; further: nearly all actives have a fitted effect of over 65% in size
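Infected erythrocytes (Dd2, 0.3% parasitemia, 2.5% hematocrit final) are added to compound in RPMI-1640/Albumax II medium, grown 72 h at 37C in low oxygen, then lysed with saponin/Triton-X containing SYBR Green and read by fluorescence.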
Each line names hits and unclear results; the compound was inactive in the other large screens.

CC[C@H]1CN(C(=O)C2CC2)CC[C@H]1CC(=O)N(C)CCC#N	none
CCCN1CCNc2cc(Nc3ccccc3)ncc2C1	Pf Dd2 inh 8.91µM
COc1ccc(-c2noc([C@@H]3C[C@H](NS(=O)(=O)c4ccccc4)CN3C)n2)cc1	none
COc1ccc(-c2noc([C@@H]3C[C@H](NCc4ccc(N(C)C)cc4)CN3C)n2)cc1	Pf Dd2 inh 13µM
COc1cccc(CC(=O)N[C@@H]2C[C@H](Cn3cc(CN(C)C)nn3)[C@@H](O)[C@H]2O)c1	none
COc1ccc2c(c1)C1(CCN(S(=O)(=O)c3cccc(Cl)c3)C1)C(=O)N2C (centres undefined)	Pf Dd2 inh 11µM
COCCN1CCN(C[C@@H]2C=C(C)[C@H](Cc3nnc(C)o3)C[C@H]2C(C)C)CC1	none
Cc1cc(CNC(=O)[C@@H]2CCC[C@@H](NC(=O)c3ccccc3)CN(C)C(=O)C2)no1	none
COCCNc1nc2c([S+](=O)([O-])c3ccc(Br)cc3)nnn2c2ccccc12	none
COCCCNS(=O)(=O)c1cc(-c2onc(C)c2C)ccc1OC	none
c1cncc(CN2CC[C@H](c3nc4ccccc4[nH]3)C2)c1	none
Cc1cccc(-n2nc(C)c(CCC(=O)NC3CC3)c2Oc2ccccc2C)c1	none
Cc1cc(=O)n(CC(=O)Nc2cc(F)ccc2F)c(-c2ccccc2)n1	none
O=C(NCCN1CCCCC1)C1CCN(C(=O)N2CC3CC(C2)[C@H]2CCCC(=O)N2C3)CC1 (some centres undefined)	none
Cc1cccc(CN2CCCCCCN(C)C(=O)[C@@H]3CCC[C@@H]32)c1	Pf Dd2 inh 2.51µM
CC1CCCCN1C(=O)C(NC(=O)c1cccs1)C1CCN(C(=O)C2CCCC2)CC1 (centres undefined)	none
COC(=O)[C@@H]1C[C@H](NC(=O)c2ccc(Oc3ccccc3)cc2)CN1C	none
CC(C)c1ccc(C(=O)N[C@H](C2CCNCC2)C2CC(O)C2)c(=O)n1C (some centres undefined)	none
COc1cc2c(cc1OC)C(COc1ccc(C(C)C)cc1)N(C(=O)COc1ccccc1)CC2 (centres undefined)	Pf Dd2 inh 11µM
Cc1onc(-c2cnn(C)c2NCc2ccc(C#N)cc2)c1C(=O)NC1CCCCC1	none
O=C1CCN(C(=O)Nc2ccccc2)CCCC(c2nc(-c3cccnc3)no2)CCN1 (centres undefined)	none
COCCOC1CCOC2(CCN(C(=O)c3ccccc3)CC2)C1 (centres undefined)	none
COC(=O)c1ccccc1NC(=O)Cn1cccc1-c1nc(-c2ccccc2)no1	none
Cc1ncsc1CCC(=O)N1CCC2(CCNCC2)CC1	none
N[C@@H]1CC[C@H](C(=O)N2CCN(Cc3cccc(C(F)(F)F)c3)CC2)C1	none
O=C(N1CCN(S(=O)(=O)c2cccc(F)c2)CC1)N1CC2CC(C1)[C@H]1CCCC(=O)N1C2 (some centres undefined)	none
c1ccc(-c2ccc3ncc(Nc4cccnc4)n3n2)cc1	Pf Dd2 inh 1.58µM
CCCCc1nc(C)cc(NCCNC(=O)C2CC3(CCNCC3)CN2)n1 (centres undefined)	none
COc1cc2c(cc1OCc1ccccc1)N(C(=O)c1c[nH]c3ccccc13)CC21CCN(C)CC1	Pf Dd2 inh 2.5µM
CC(=O)N1CCCc2ccc(NS(=O)(=O)c3ccc(C)c(C)c3)cc21	none
O=C(Nc1ccc(-c2cccc(F)c2)cc1)C1CCCN(C(=O)c2ccncc2)C1 (centres undefined)	Pf Dd2 inh 7.1µM
Cc1c(Cl)cccc1NC(=O)Cn1cccc1-c1nc(-c2ccc(F)cc2)no1	none
COc1ccc(Nc2ncc3c(n2)CCN(Cc2ccc(Br)s2)C3)c(OC)c1	Pf Dd2 inh 10µM
COc1ccc(CNC(=O)c2cnn(-c3ccc(OC)cc3)c2C2CCN(C(=O)OC(C)(C)C)CC2)cc1	none
CN(C)CC1(O)CCCN(Cc2ccc(-c3ccc(Cl)cc3)o2)C1 (centres undefined)	none
CCCc1nnc(C[C@@H]2C[C@@H](C(C)C)[C@H](CN3CCN(C(C)=O)CC3)C=C2C)o1	Pf Dd2 inh 11.2µM
COCCNC(=O)N1CCC2(C1)C(=O)N(C)c1ccc(OC)cc12 (centres undefined)	none
N#Cc1ccc(CN2CCC3(CC2)CC(c2cccnc2)=NO3)cc1	none
COC(=O)c1ccc(OCC2c3cc(OC)c(OC)cc3CCN2C(=O)COc2ccc(Cl)cc2)cc1 (centres undefined)	Pf Dd2 inh 10µM
O=C(Cn1cccc1-c1nc(-c2ccccc2)no1)Nc1cccc(Cl)c1	Pf Dd2 inh 2.51µM
CS(=O)(=O)N1C[C@@H](Oc2ccccc2)C[C@H]1C(=O)N1CCCC1	none
Cc1ccc(C(=O)N(CC(C)C)CC2CN(C(=O)Nc3cccc(Cl)c3)CCO2)cc1 (centres undefined)	none
COCCOC1CCOC2(CCN(C(=O)Cc3ccccc3)CC2)C1 (centres undefined)	none
Cn1cccc1C(=O)N1CCCN(C(=O)C2CC2)C(c2ccccc2)CC(=O)NCC1 (centres undefined)	none
COc1ccc(F)cc1S(=O)(=O)N1CCC(Oc2ccc(C(N)=O)cn2)CC1	none
CCc1cccc(C)c1NC(=O)Cn1cccc1-c1nc(-c2ccc3c(c2)OCO3)no1	none
COc1ccc(OC)c(CN2CCNc3cnc(Nc4cccnc4)cc3C2)c1	none
COc1ccc(CC(=O)Nc2nc3c(s2)CC(C(C)(C)C)CC3)cc1 (centres undefined)	none
COCCCNC(=O)c1ccc2c(c1)N(Cc1ccccc1)C(=O)c1ccccc1S2	none
COCCCNc1nc(-c2c(C)noc2C)cc2cc(CN(C)C)oc12	none
Clc1ccc(Nc2cnc3ccc(-c4ccccc4)nn23)nc1	none
CCN1CCC(N(Cc2ccc3c(c2)OCO3)C(=O)Nc2cccc(C)c2C)CC1	none
Cn1nc(-c2ccc(F)cc2)cc1[C@H]1CN2CC[C@H]1C[C@@H]2COC(=O)Nc1cccc(C(F)(F)F)c1	none
O=C(C1CCc2nnc(C3CCN([S+](=O)([O-])c4ccccc4)CC3)n21)N1CCN(c2ncccn2)CC1 (centres undefined)	none
CCC(=O)C1=C(c2ccc(F)cc2)N(C(=O)CC)n2c(nnc2-c2ccc(OC)cc2)S1	Pf Dd2 inh 3.2µM
COc1ccc(-c2onc(C)c2C)cc1S(=O)(=O)NCC1CCN(Cc2cc(C)ccc2C)CC1	Pf Dd2 inh 11µM
COC(=O)CNC(=O)C1c2ccccc2C(=O)N(C2CCCC2)C12CCCCC2 (centres undefined)	none
Cc1ccc(N2CCC(N)C2=O)cc1C (centres undefined)	none
CC(C)C[C@@H](NC(=O)C1=C[C@@H](NC(=O)c2ccco2)[C@@H](O)[C@H](O)C1)C(N)=O	none
O=C(Nc1ccncn1)[C@@H]1C[C@@H](c2ccc(F)cc2)N(Cc2ccccc2)C1	none
CCOc1ccc(CN2C(=O)c3ccccc3Sc3ccc(C(=O)NC4CCC(C)CC4)cc32)cc1 (centres undefined)	Pf Dd2 inh 11µM
Cc1ncc(CN2CCN(C(=O)c3cccn3C3CC3)CC(O)C2)[nH]1 (centres undefined)	none
COC(=O)CNC(=O)C1CCN(C(=O)C2CN(c3ccc(OC)cc3)C(=O)N2)C1 (centres undefined)	none
COc1ccc(OC(=O)CSc2nnc(-c3ccc(F)cc3)o2)cc1	none
COc1ccc2c(c1)OCC(CNC(=O)c1csc(C(C)=O)c1)C2 (centres undefined)	none
